Source: PubChem BioAssay
This is a sample that favours compounds with a hit; in the whole collection about 28% have one here.
CYP2C19 activ: increases human CYP2C19 enzyme activity. P33261. recombinant CYP2C19, luciferin-H EGE luminescence; hits give high values; 0 = fully inhibited enzyme, 1 = untreated enzyme. activation factor at 5 µM. 96,000 tested, under 10 active;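 active means activation factor of at least 2 at 5 µM in the primary screen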;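 further: 0 = wells with 2.5 mM tranylcypromine and 1 = vehicle-only wells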
Pyk2 oligo antag: antagonists of human Pyk2 oligomerization; actives 0.83% (n = 99,000); Q293 cells, Pyk2 FERM NanoBiT luminescence; hits give low values; Q14289; z-score (the deposit names both 25 µM and 10 µM);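 active means Z-score of -3 or lower, scaled per plate to the spread of control and sample wells; inactive means z-score above -3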;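 further: negative z-score means lost luminescence so less FERM oligomerization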
CYP2C9 inhib: blocks human cytochrome P450 2C9; CYP2C9 Supersomes, luciferin-H conversion, luminescence; inhibition, % at 5 µM; actives 20% (n = 96,000);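 active means blocking of liver enzyme CYP2C9 beyond about 50% at 5 µM, limit read from the data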
CYP2C19 inh: human CYP2C19 inhibition; P33261; CYP2C19 Supersomes, luciferin-H EGE luminescence, 30 min; inhibition, % at 5 µM; actives 21% (n = 96,000); AID 778;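 active means CYP2C19 inhibition above a set limit at 5 µM in the primary screen, cut at about 50% in these data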;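 further: plate controls were negative control wells for no effect and 2.5 mM tranylcypromine positive control for full effect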
CYP2C9 act: activators of human CYP2C9; P11712; recombinant CYP2C9, luciferin-H conversion, luminescence; hits give high values; factor 1 = untreated enzyme, 0 = blocked; activation factor at 5 µM; actives 1.4% (n = 96,000); AID 1024;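 active means activation factor of 2 or more for CYP2C9 at a 5 µM dose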;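 further: 0 = sulfaphenazole-blocked wells and 1 = vehicle-only wells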
Starred values were filed as active, the others as inactive; . = no result given.

SMILES | CYP2C19 activ | Pyk2 oligo antag | CYP2C9 inhib | CYP2C19 inh | CYP2C9 act
CC(C(=O)Nc1ccccc1Sc1ccccc1)N(c1ccccc1)S(C)(=O)=O (stereo not drawn) | 0.6 | -1.3 | 54* | 41 | 0.5
O=C1C(Cc2ccccc2)NC(=S)N1c1ccccc1 (stereo not drawn) | 0.5 | 0.76 | 20 | 48 | 0.8
C/C(=N\NC(=O)c1cccc(Br)c1)c1cccc(NC(=O)c2ccc(C)o2)c1 | 1.1 | -0.71 | 3 | -12 | 1
CCOC(=O)CSC1=C(C#N)C(c2ccccc2OCC)C(C(=O)OCC)C(=O)N1 (stereo not drawn) | 0 | -1.3 | 84* | 99* | 0.2
Cc1ccc(NC(=O)COC(=O)c2ccn(C)n2)cc1 | 0.2 | 0.23 | 35 | 79* | 0.7
CC(C)(C)CC(=O)NCc1ccc(F)cc1 | 0.5 | -0.02 | 18 | 53* | 0.8
Cc1sc(NC(=O)c2ccco2)c(CN2CCN(c3ccc(F)cc3)CC2)c1C | 0.5 | -0.98 | 48 | 55* | 0.5
CCOC(=O)c1nnc(-c2ccccc2)nc1Sc1ccccc1Cl | 0.8 | -0.92 | 54* | 20 | 0.5
Cc1cc(NC(=O)C2CCN(S(=O)(=O)Cc3ccccc3)CC2)ccc1-n1cnnn1 | . | -0.51 | . | . | .
O=C1C2CCCN2C(c2ccccc2)N1c1cccc(Cl)c1 (stereo not drawn) | 0.7 | . | 27 | 35 | 0.7
Nc1cc(=O)[nH]c(SCC(=O)N2CCc3ccccc3C2)n1 | 1.2 | 0.29 | -30 | -21 | 1.3
Cc1ccc(CCC(=O)Nc2nccs2)o1 | 0.4 | -0.09 | 18 | 63* | 0.8
CCCCn1c(Cc2ccccc2)nnc1SCC(=O)N1CCOCC1 | . | -0.05 | . | . | .
Cc1cc(C)n(-c2nc(SCCN(C)C)c3c4c(sc3n2)COC(C)(C)C4)n1 | 0.8 | 0.39 | 26 | 23 | 0.7
c1cc(CNc2ccc3c(c2)OCCO3)ccn1 | 0.3 | -0.56 | 62* | 73* | 0.4
O=C1C=C(NCc2ccc(Cl)cc2)CC(c2ccco2)C1 (stereo not drawn) | 0.1 | 0.79 | 60* | 93* | 0.4
COc1ccccc1OCCOc1ccccc1/C=N/n1cnnc1 | 0.3 | 0.74 | 19 | 75* | 0.8
COc1cccc(NC(=O)c2ccccc2-c2nc(-c3cccc(C)c3)no2)c1 | 0.6 | -2.1 | 61* | 36 | 0.4
COC(=O)c1sccc1NC(=O)Cn1cnc2c1c(=O)n(C)c(=O)n2C | 0.6 | 0.29 | 17 | 41 | 0.8
CCc1ccc(CCC(=O)Nc2nccs2)o1 | 0.4 | 0.55 | 48 | 58* | 0.5
COc1ccc(-c2noc(C3CCCN(C(=O)CCc4ccccc4)C3)n2)cc1 (stereo not drawn) | 0.6 | 0.45 | 70* | 44 | 0.3
CCCCCn1c(CCC(=O)Oc2ccccc2OC)nc2c1c(=O)[nH]c(=O)n2CCCC | 0.9 | -2.6 | 26 | 6 | 0.7
CC(C)(CNS(=O)(=O)c1ccc(Cl)cc1)N1CCCCC1 | 0.4 | -0.42 | 6 | 64* | 0.9
Cc1csc(NC(=O)CSc2ncn(-c3ccccc3)n2)n1 | 0.8 | 1.9 | 20 | 19 | 0.8
O=C(NCCSc1c[nH]c2ccccc12)c1ccco1 | 0.8 | . | 62* | 19 | 0.4
SMILES | CYP2C19 activ | Pyk2 oligo antag | CYP2C9 inhib | CYP2C19 inh | CYP2C9 act
Cc1nn(-c2ccccc2)c2c1C(c1c(C)[nH]c(C#N)c1C)C(C#N)=C(N)O2 (stereo not drawn) | 0.3 | -0.35 | 87* | 74* | 0.1
Cc1nnc(C)n1N1C(=O)c2cccc3cccc(c23)C1=O | 0.4 | 1.7 | 81* | 62* | 0.2
COc1cccc(Cn2c(Oc3cccc(C)c3)nc3c2c(=O)n(C)c(=O)n3C)c1 | 0.8 | -1.8 | 44 | 22 | 0.6
COC(=O)[C@H](CCSC)NC(=O)Nc1ccc(C)c(C)c1 | 0.4 | -0.32 | 22 | 62* | 0.8
Cc1noc(C)c1CSc1ncnc2sc(C)c(C)c12 | 0.6 | -0.13 | 49 | 37 | 0.5
c1ccc(CCN2CCN(c3ncnc4c3cnn4-c3ccccc3)CC2)cc1 | 0.2 | -0.91 | 78* | 79* | 0.2
